From PubChem BioAssay AID1159580 (chemical genetic matrix, 2015)
Values joined by “and” are separate entries in the source; they are usually repeats but may differ in a detail not shown here. Identical values can stand only once. Hit rate of the full screen: of about 5,500 compounds, about 2,000 (36%) were called active. Another 18% or so got no clear call; they are omitted. Rule as the data show it: active = normalized growth mostly below about 0.91 (no sharp cut-off); inconclusive = no clear call, values can overlap the other calls; inactive = mostly above about 0.92. The list shows a part of the results.

Assay: chemical genetic growth profiling, strain panel (AID 1159580);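 also: tested at 20 µM; growth read once vehicle control cultures reached saturation at 30 °C; 1 = growth at the plate median or of vehicle wells; lower values mean less growth of the strain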
Conditions: S. cerevisiae deletion strains, growth OD

Measured: normalized growth

CC(=O)O[C@]1(C(C)=O)CCC2C3C=C(C)C4=CC(=O)CCC4(C)C3CCC21C (stereo partly specified)
0.917 (active) and 0.949 (inactive): locus YHR030C, strain SLT2, stronger effect = lower value
inactive: locus YAL021C, strain ccr4, stronger effect = lower value 1.04 | locus YAL026C, strain drs2, stronger effect = lower value 0.961 | locus YAL030W, strain snc1, stronger effect = lower value 0.959 | locus YBL061C, strain skt5, stronger effect = lower value 0.932 | locus YBR009C, strain hhf1, stronger effect = lower value 0.916 | locus YBR021W, strain FUR4, stronger effect = lower value 0.924 | locus YBR023C, strain chs3, stronger effect = lower value 0.92 | locus YBR171W, strain sec66, stronger effect = lower value 0.926 | locus YBR229C, strain ROT2, stronger effect = lower value 0.985 | locus YBR231C, strain swc5, stronger effect = lower value 0.933 | locus YBR279W, strain paf1, stronger effect = lower value 0.993 | locus YCL011C, strain gbp2, stronger effect = lower value 0.975 | locus YCL016C, strain dcc1, stronger effect = lower value 0.971 | locus YCL029C, strain bik1, stronger effect = lower value 0.958 | locus YCL069W, strain vba3, stronger effect = lower value 0.929 | locus YCR088W, strain abp1, stronger effect = lower value 0.958 | locus YDL005C, strain med2, stronger effect = lower value 0.934 | locus YDL035C, strain GPR1, stronger effect = lower value 0.908 | locus YDL040C, strain nat1, stronger effect = lower value 0.968 | locus YDL074C, strain BRE1, stronger effect = lower value 0.784 | locus YDL101C, strain DUN1, stronger effect = lower value 0.982 | locus YDL134C, strain PPH21, stronger effect = lower value 0.996 | locus YDL185W, strain tfp1, stronger effect = lower value 0.984 | locus YDL192W, strain arf1, stronger effect = lower value 0.957 | locus YDR001C, strain nth1, stronger effect = lower value 0.964 | locus YDR069C, strain doa4, stronger effect = lower value 0.978 | locus YDR101C, strain arx1, stronger effect = lower value 0.969 | locus YDR150W, strain NUM1, stronger effect = lower value 0.993 | locus YDR159W, strain sac3, stronger effect = lower value 0.892 | locus YDR195W, strain ref2 0.976 | locus YDR297W, strain sur2, stronger effect = lower value 0.951 | locus YDR318W, strain mcm21, stronger effect = lower value 0.92 | locus YDR334W, strain swr1, stronger effect = lower value 0.962 | locus YDR335W, strain msn5, stronger effect = lower value 0.957 | locus YDR388W, stronger effect = lower value 0.975 | locus YEL003W, strain gim4, stronger effect = lower value 0.941 | locus YEL037C, strain rad23, stronger effect = lower value 0.969 | locus YEL061C, strain CIN8 (second series), stronger effect = lower value 0.959 | locus YEL061C, strain CIN8, stronger effect = lower value 0.989 | locus YER015W, strain faa2, stronger effect = lower value 0.971 | locus YER016W, strain bim1, stronger effect = lower value 0.966 | locus YER110C, stronger effect = lower value 0.958 | locus YER111C, strain swi4, stronger effect = lower value 0.963 | locus YER155C, strain BEM2, stronger effect = lower value 1.01 | locus YFR010W, strain ubp6, stronger effect = lower value 0.961 | locus YGL078C, strain dbp3, stronger effect = lower value 0.992 | locus YGL167C, strain pmr1, stronger effect = lower value 0.955 | locus YGL173C, strain kem1, stronger effect = lower value 0.92 | locus YGL227W, strain vid30, stronger effect = lower value 0.968 | locus YGL240W, strain doc1, stronger effect = lower value 0.925 | locus YGL248W, strain PDE1, stronger effect = lower value 0.992 | locus YGL253W, strain hxk2, stronger effect = lower value 0.915 | locus YGR252W, strain gcn5, stronger effect = lower value 0.862 | locus YHR013C, strain ard1, stronger effect = lower value 0.998 | locus YHR027C, strain rpn1, stronger effect = lower value 0.981 | locus YHR079C, strain IRE1 (second series), stronger effect = lower value 0.969 | locus YHR079C, strain IRE1, stronger effect = lower value 0.958 | locus YHR094C, strain hxt1, stronger effect = lower value 0.98 | locus YHR129C, strain ARP1, stronger effect = lower value 0.94 | locus YHR200W, strain rpn10, stronger effect = lower value 0.956 | locus YIL066C, strain RNR3, stronger effect = lower value 0.878 | locus YIL073C, strain SPO22, stronger effect = lower value 0.887 | locus YIL125W, strain kgd1, stronger effect = lower value 0.982 | locus YIR030C, strain dcg1, stronger effect = lower value 0.973 | locus YJL092W, strain hpr5, stronger effect = lower value 0.944 | locus YJL095W, strain BCK1 (second series), stronger effect = lower value 0.931 | locus YJL115W, strain asf1, stronger effect = lower value 0.973 | locus YJL134W, strain LCB3, stronger effect = lower value 0.989 | locus YJL154C, strain vps35, stronger effect = lower value 0.964 | locus YJL164C, strain tpk1, stronger effect = lower value 0.951 | locus YJL168C, strain set2, stronger effect = lower value 0.969 | locus YJL187C, strain SWE1 (second series), stronger effect = lower value 0.98 | locus YJR066W, strain TOR1, stronger effect = lower value 0.929 | locus YJR075W, strain HOC1, stronger effect = lower value 0.952
0.741 (active) and 0.98 (inactive): locus YJL095W, strain BCK1, stronger effect = lower value
active: locus YAL013W, strain DEP1, stronger effect = lower value 0.897 | locus YDR137W, strain rgp1, stronger effect = lower value 0.775 | locus YDR162C, strain NBP2, stronger effect = lower value 0.804 | locus YDR392W, strain spt3, stronger effect = lower value 0.445 | locus YDR502C, strain sam2, stronger effect = lower value 0.904 | locus YER155C, strain BEM2 (second series), stronger effect = lower value 0.859 | locus YER167W, strain BCK2, stronger effect = lower value 0.88 | locus YGL086W, strain mad1, stronger effect = lower value 0.91 | locus YGR078C, strain PAC10, stronger effect = lower value 0.836 | locus YGR135W, strain pre9, stronger effect = lower value 0.883 | locus YGR229C, strain SMI1, stronger effect = lower value 0.643 | locus YHR142W, strain chs7, stronger effect = lower value 0.815 | locus YJL129C, strain trk1, stronger effect = lower value 0.854 | locus YJL166W, strain qcr8, stronger effect = lower value 0.863 | locus YJR043C, strain POL32, stronger effect = lower value 0.85
